According to PubChem BioAssay AID1159580 (chemical genetic matrix, 2015):
Several values for one entry are separate records, joined by “and”; a condition that tells them apart may be missing. Equal entries are not always repeated. The whole screen tested about 5,500 compounds, of which about 2,000 (36%) were called active. Not shown: some 18% with an inconclusive outcome. No stated cut-off is given here; in the data, active means normalized growth mostly below about 0.91 (no sharp cut-off); inconclusive means no clear call, values can overlap the other calls; inactive means mostly above about 0.92. The list shows a part of the results.

Test: chemical genetic growth profiling, strain panel (AID 1159580);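 further: tested at 20 µM; growth read once vehicle control cultures reached saturation at 30 °C; 1 = growth at the plate median or of vehicle wells; lower values mean less growth of the strain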
Conditions: S. cerevisiae deletion strains, growth OD

Measured: normalized growth

COc1ccc2cc(CCC(C)=O)ccc2c1
inactive: locus YAL013W, strain DEP1, active compounds read low 0.952 | locus YAL021C, strain ccr4, active compounds read low 0.986 | locus YAL026C, strain drs2, active compounds read low 0.996 | locus YAL030W, strain snc1, active compounds read low 0.992 | locus YBL061C, strain skt5, active compounds read low 0.981 | locus YBR009C, strain hhf1, active compounds read low 0.989 | locus YBR021W, strain FUR4, active compounds read low 0.947 | locus YBR023C, strain chs3, active compounds read low 0.977 | locus YBR171W, strain sec66, active compounds read low 0.985 | locus YBR229C, strain ROT2, active compounds read low 0.919 | locus YBR231C, strain swc5, active compounds read low 0.996 | locus YBR279W, strain paf1, active compounds read low 0.993 | locus YCL011C, strain gbp2, active compounds read low 0.983 | locus YCL016C, strain dcc1, active compounds read low 0.997 | locus YCL029C, strain bik1, active compounds read low 0.939 | locus YCL061C, strain MRC1, active compounds read low 1 | locus YCL069W, strain vba3, active compounds read low 0.993 | locus YCR088W, strain abp1, active compounds read low 0.989 | locus YDL005C, strain med2, active compounds read low 1.02 | locus YDL035C, strain GPR1, active compounds read low 0.93 | locus YDL040C, strain nat1, active compounds read low 0.997 | locus YDL074C, strain BRE1, active compounds read low 0.935 | locus YDL101C, strain DUN1, active compounds read low 0.955 | locus YDL134C, strain PPH21, active compounds read low 0.967 | locus YDL185W, strain tfp1, active compounds read low 0.945 | locus YDR001C, strain nth1, active compounds read low 0.994 | locus YDR069C, strain doa4, active compounds read low 1.01 | locus YDR101C, strain arx1, active compounds read low 0.931 | locus YDR137W, strain rgp1, active compounds read low 1.1 | locus YDR150W, strain NUM1, active compounds read low 0.939 | locus YDR159W, strain sac3, active compounds read low 1.03 | locus YDR162C, strain NBP2, active compounds read low 0.943 | locus YDR195W, strain ref2 1.08 | locus YDR297W, strain sur2, active compounds read low 0.99 | locus YDR318W, strain mcm21, active compounds read low 0.93 | locus YDR334W, strain swr1, active compounds read low 1.01 | locus YDR335W, strain msn5, active compounds read low 0.999 | locus YDR388W, active compounds read low 0.942 | locus YDR392W, strain spt3, active compounds read low 0.967 | locus YEL003W, strain gim4, active compounds read low 0.991 | locus YEL037C, strain rad23, active compounds read low 0.991 | locus YEL061C, strain CIN8 (second series), active compounds read low 1 | locus YEL061C, strain CIN8, active compounds read low 0.946 | locus YER015W, strain faa2, active compounds read low 1 | locus YER016W, strain bim1, active compounds read low 0.99 | locus YER110C, active compounds read low 0.901 | locus YER111C, strain swi4, active compounds read low 1 | locus YER155C, strain BEM2, active compounds read low 0.965 | locus YER167W, strain BCK2, active compounds read low 0.92 | locus YFR010W, strain ubp6, active compounds read low 1.01 | locus YGL086W, strain mad1, active compounds read low 0.942 | locus YGL167C, strain pmr1, active compounds read low 0.99 | locus YGL173C, strain kem1, active compounds read low 0.987 | locus YGL227W, strain vid30, active compounds read low 0.999 | locus YGL240W, strain doc1, active compounds read low 0.929 | locus YGL248W, strain PDE1, active compounds read low 0.959 | locus YGL253W, strain hxk2, active compounds read low 0.992 | locus YGR078C, strain PAC10, active compounds read low 0.938 | locus YGR229C, strain SMI1, active compounds read low 0.919 | locus YHR013C, strain ard1, active compounds read low 1.02 | locus YHR027C, strain rpn1, active compounds read low 0.991 | locus YHR030C, strain SLT2, active compounds read low 0.958 and 0.924 | locus YHR079C, strain IRE1 (second series), active compounds read low 0.939 | locus YHR079C, strain IRE1, active compounds read low 0.956 | locus YHR094C, strain hxt1, active compounds read low 0.96 | locus YHR129C, strain ARP1, active compounds read low 0.971 | locus YHR142W, strain chs7, active compounds read low 0.976 | locus YHR200W, strain rpn10, active compounds read low 0.933 | locus YIL066C, strain RNR3, active compounds read low 0.929 | locus YIL073C, strain SPO22, active compounds read low 0.92 | locus YIL125W, strain kgd1, active compounds read low 0.942 | locus YIR030C, strain dcg1, active compounds read low 0.929 | locus YJL092W, strain hpr5, active compounds read low 0.992 | locus YJL095W, strain BCK1 (second series), active compounds read low 0.99 | locus YJL095W, strain BCK1, active compounds read low 0.922 and 0.939 | locus YJL115W, strain asf1, active compounds read low 1.01 | locus YJL129C, strain trk1, active compounds read low 0.97 | locus YJL134W, strain LCB3, active compounds read low 0.958 | locus YJL154C, strain vps35, active compounds read low 0.992 | locus YJL164C, strain tpk1, active compounds read low 0.992 | locus YJL166W, strain qcr8, active compounds read low 0.989 | locus YJL168C, strain set2, active compounds read low 0.957 | locus YJL187C, strain SWE1 (second series), active compounds read low 0.959 | locus YJL187C, strain SWE1, active compounds read low 0.992 | locus YJR043C, strain POL32, active compounds read low 0.917 | locus YJR066W, strain TOR1, active compounds read low 0.926
active: locus YDL192W, strain arf1, active compounds read low 0.91 | locus YDR502C, strain sam2, active compounds read low 0.908 | locus YER155C, strain BEM2 (second series), active compounds read low 0.843 | locus YGL078C, strain dbp3, active compounds read low 0.921 | locus YGR135W, strain pre9, active compounds read low 0.881 | locus YGR252W, strain gcn5, active compounds read low 0.763
